Molecules are shown by their SMILES. Compounds without any hit were thinned out: in the full panel of roughly 83,000, 20% have a hit.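 96-well plates, one dose, 48 hours. Percent growth reported; active if below 10.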 A number with no mark means an inactive call. Calls of active or inactive are those of the source.

Test systems include DU-145 prostate; K-562 leukemia; MALME-3M melanoma; MDA-MB-231 breast; RXF 393 renal; SF-268 CNS; SF-295 CNS; SF-539 CNS; UACC-257 melanoma; M14 melanoma; HCT-15 colon; HT29 colon; SNB-75 CNS; SNB-19 CNS; U251 CNS; PC-3 prostate; SK-MEL-5 melanoma; UACC-62 melanoma; LOX IMVI melanoma; SK-MEL-28 melanoma.
Holding throughout (experiment): NCI-60 one-dose screen, 48 h (100 = growth as untreated, 0 = no growth, -100 = all killed)
Holding throughout (settings): 10 µM unless noted

On to `O=C(NNC(=O)c1ccc(OCc2nc3ccc(Cl)cc3[nH]2)cc1)Nc1ccc(Cl)c(Cl)c1`, for which the growth in the assay with DU-145 prostate was 73%; in the assay on K-562 leukemia it was 29.6%; in the assay on MALME-3M melanoma it was 6.73% (active); in the assay on MDA-MB-231 breast, 44.1%; with RXF 393 renal, 69.4%; in the assay on SF-268 CNS, 85.6%. Moreover, the growth is 101% in the assay on SF-295 CNS; 43.3% with SF-539 CNS; 95.6% in the assay on UACC-257 melanoma; 56.4% in the assay with M14 melanoma; 98.9% with HCT-15 colon; 67.2% in the assay with HT29 colon. Besides, the growth is 111% with SNB-75 CNS; 20.2% with SNB-19 CNS; -1.4% (active) in the assay with U251 CNS; 63.3% with PC-3 prostate; 56.5% with SK-MEL-5 melanoma; 62.7% in the assay on UACC-62 melanoma. Besides, the growth in the assay with LOX IMVI melanoma was 40%; with SK-MEL-28 melanoma, 8.8% (active).

As for `Cc1ccc(C(C)C)cc1Oc1cccc(-c2c(-c3ccc(C(F)(F)F)cc3)ncn2C2CCNCC2)n1`, the growth in the assay with DU-145 prostate is -83.5% (active); with K-562 leukemia it was -60.7% (active); with MALME-3M melanoma it was -86.6% (active); in the assay with MDA-MB-231 breast, -95.7% (active); in the assay with RXF 393 renal, -90.3% (active); with SF-268 CNS it was -56.6% (active). Further, the growth in the assay with SF-295 CNS was -94.2% (active); in the assay with SF-539 CNS it was -98.2% (active); with UACC-257 melanoma it was -88.4% (active); in the assay on M14 melanoma it was -97.2% (active); with HCT-15 colon it was -94.1% (active); with HT29 colon, -92.1% (active). For the same compound, the growth in the assay with SNB-75 CNS is -94.1% (active); in the assay with SNB-19 CNS it was -97.2% (active); with U251 CNS, -85.3% (active); in the assay with PC-3 prostate, -92% (active); in the assay on SK-MEL-5 melanoma, -98.6% (active); with UACC-62 melanoma, -94.1% (active). The growth in the assay on LOX IMVI melanoma was -75.8% (active); in the assay with SK-MEL-28 melanoma, -80.5% (active).

As to `COc1ccc(NC(=O)Nc2nc3ccc([N+](=O)[O-])cc3s2)cc1`, the growth with DU-145 prostate is 24.8%; in the assay with K-562 leukemia it was 9.59% (active); in the assay with MALME-3M melanoma, -1.52% (active); in the assay with MDA-MB-231 breast, 46.1%; in the assay on RXF 393 renal it was -0.305% (active); with SF-268 CNS it was 38.6%. Further, the growth was 35.6% in the assay on SF-295 CNS; 7.77% (active) in the assay on SF-539 CNS; 16% in the assay with UACC-257 melanoma; 57.6% in the assay on M14 melanoma; 9.87% (active) in the assay with HCT-15 colon; 58.1% in the assay on HT29 colon. Moreover, the growth in the assay on SNB-75 CNS is 62.3%; in the assay on SNB-19 CNS, 14.6%; in the assay with U251 CNS, 0.863% (active); in the assay with PC-3 prostate, 10.5%; in the assay with SK-MEL-5 melanoma, -70.7% (active); with UACC-62 melanoma, 36.2%. Further, the growth was 33.8% in the assay with LOX IMVI melanoma and 47.7% in the assay on SK-MEL-28 melanoma.

Consider `NCCCCn1c(SCCc2c[nH]c3ccccc23)nnc1-c1ccc2ccccc2n1`, for which the growth in the assay with DU-145 prostate is 42.8%; in the assay on K-562 leukemia it was -35.4% (active); in the assay with MALME-3M melanoma it was -99.4% (active); in the assay on MDA-MB-231 breast it was -83.7% (active); with RXF 393 renal it was -38.3% (active); with SF-268 CNS, 42.4%. Also, the growth in the assay with SF-295 CNS is -83.4% (active); in the assay on SF-539 CNS it was -99% (active); with UACC-257 melanoma it was -89.8% (active); in the assay with M14 melanoma it was -90.1% (active); with HCT-15 colon, -1.2% (active); in the assay with HT29 colon, -45.3% (active). Moreover, the growth in the assay with SNB-75 CNS was 0.128% (active); with SNB-19 CNS, 18.6%; in the assay with U251 CNS, -84.8% (active); in the assay with PC-3 prostate, 2.82% (active); in the assay with SK-MEL-5 melanoma it was -99.4% (active); with UACC-62 melanoma, -88.5% (active). Further, the growth was -95.6% (active) in the assay with LOX IMVI melanoma and -97.4% (active) in the assay with SK-MEL-28 melanoma.

Take `COc1ccc2c(c1)C(=O)N(C)C2C1c2c(cc3c(c2OC)OCO3)CCN1C` (stereo not given): the growth in the assay with DU-145 prostate was 73.2%; in the assay on K-562 leukemia, 16.6%; with MALME-3M melanoma it was 33.8%; in the assay on MDA-MB-231 breast, 66.7%; in the assay with RXF 393 renal, 19.8%; in the assay with SF-268 CNS it was 66%. Further, the growth with SF-295 CNS is 26.7%; with SF-539 CNS, 45.5%; with UACC-257 melanoma, 71%; in the assay with M14 melanoma, 36.6%; in the assay on HCT-15 colon it was 22.5%; with HT29 colon, 33.2%. Moreover, the growth is 37.3% with SNB-75 CNS; 49.1% in the assay on SNB-19 CNS; 42.7% in the assay on U251 CNS; 46.9% in the assay on PC-3 prostate; 24.9% in the assay with SK-MEL-5 melanoma; 26.8% with UACC-62 melanoma. Further, the figures for the growth in the assay on LOX IMVI melanoma and in the assay on SK-MEL-28 melanoma were 46.7% and 55.9%, respectively.

Consider `O=C1/C(=C/c2cnc(-c3ccccc3)s2)SC(=S)N1Cc1ccc2c(c1)OCO2`, for which the growth is 86% in the assay with DU-145 prostate; 42.1% in the assay with K-562 leukemia; 70.2% with MALME-3M melanoma; 76.9% with MDA-MB-231 breast; 10.5% in the assay with RXF 393 renal; 44.6% with SF-268 CNS. The growth in the assay on SF-295 CNS is 9.27% (active); with SF-539 CNS it was 23.3%; with UACC-257 melanoma, 108%; in the assay with M14 melanoma, 107%; with HCT-15 colon, 81.2%; with HT29 colon it was 111%. Further, the growth is -30.1% (active) in the assay on SNB-75 CNS; 16.7% with SNB-19 CNS; 42% in the assay on U251 CNS; 97.9% in the assay on PC-3 prostate; 96.9% in the assay on SK-MEL-5 melanoma; 61.5% in the assay on UACC-62 melanoma. Moreover, the figures for the growth in the assay on LOX IMVI melanoma and with SK-MEL-28 melanoma were 66.6% and 103%, respectively.

Turning to `Cc1ccc(C(=O)Nc2cc(-c3ccccc3)cc(C(F)(F)F)c2)cc1C#Cc1cnc2cccnn12`, the growth was 84.8% with DU-145 prostate; 5.94% (active) in the assay on K-562 leukemia; 39% with MALME-3M melanoma; 57.3% in the assay on MDA-MB-231 breast; 73.7% in the assay on RXF 393 renal; 91.9% in the assay on SF-268 CNS. Further, the growth with SF-295 CNS is 68%; in the assay with SF-539 CNS it was 63.8%; in the assay on UACC-257 melanoma, 65.8%; in the assay on M14 melanoma, 36.8%; in the assay with HCT-15 colon, 57.7%; in the assay with HT29 colon it was 34.8%. In addition, the growth in the assay on SNB-75 CNS was 112%; with SNB-19 CNS, 92.3%; with U251 CNS, 74.9%; in the assay on PC-3 prostate, 65.8%; in the assay with SK-MEL-5 melanoma, 26%; in the assay with UACC-62 melanoma, 46.1%. Also, the growth in the assay with LOX IMVI melanoma was 39.4%; with SK-MEL-28 melanoma it was 52.9%.
